Holding throughout (details): Compound concentration 20.0 uM, Protein concentration 2.0 uM, Result type QC Liability
Test [1] concerns the target Tyrosine-protein kinase ABL1 (Homo sapiens) (UniProt P00519).
In test [2] the target is Cyclin-dependent kinase 2 (Homo sapiens) (UniProt P24941).
The target of test [3] is Casein kinase I isoform delta (Homo sapiens) (UniProt P48730).
The target in test [4] is Glycogen synthase kinase-3 beta (Homo sapiens) (UniProt P49841).
The target of test [5] is Mitogen-activated protein kinase 1 (Homo sapiens) (UniProt P28482).
Chain of Mitogen-activated protein kinase 1 (Homo sapiens) (P28482 whole entry): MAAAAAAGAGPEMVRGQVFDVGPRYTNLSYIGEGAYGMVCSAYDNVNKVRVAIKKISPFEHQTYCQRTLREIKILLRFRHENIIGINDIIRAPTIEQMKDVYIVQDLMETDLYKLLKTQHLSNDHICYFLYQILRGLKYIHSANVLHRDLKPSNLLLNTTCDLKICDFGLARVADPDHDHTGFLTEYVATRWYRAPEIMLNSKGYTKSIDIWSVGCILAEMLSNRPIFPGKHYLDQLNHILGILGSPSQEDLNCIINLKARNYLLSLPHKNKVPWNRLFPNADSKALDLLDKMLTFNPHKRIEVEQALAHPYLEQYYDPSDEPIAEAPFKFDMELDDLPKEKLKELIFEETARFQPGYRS
The target of test [6] is T1, Aurora kinase A (Homo sapiens) (UniProt O14965).
T1 sequence (whole entry): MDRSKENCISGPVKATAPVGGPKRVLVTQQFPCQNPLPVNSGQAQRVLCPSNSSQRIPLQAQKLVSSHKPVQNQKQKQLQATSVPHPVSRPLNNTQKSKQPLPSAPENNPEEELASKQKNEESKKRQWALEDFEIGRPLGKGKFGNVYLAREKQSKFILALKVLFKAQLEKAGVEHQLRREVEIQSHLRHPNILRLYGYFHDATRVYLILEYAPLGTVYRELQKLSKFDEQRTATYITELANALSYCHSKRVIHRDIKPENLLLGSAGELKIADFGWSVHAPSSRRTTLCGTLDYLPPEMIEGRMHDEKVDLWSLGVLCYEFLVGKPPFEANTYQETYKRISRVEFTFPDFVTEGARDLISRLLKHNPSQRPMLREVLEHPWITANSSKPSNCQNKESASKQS

Chain of Tyrosine-protein kinase ABL1 (Homo sapiens) (P00519 whole entry): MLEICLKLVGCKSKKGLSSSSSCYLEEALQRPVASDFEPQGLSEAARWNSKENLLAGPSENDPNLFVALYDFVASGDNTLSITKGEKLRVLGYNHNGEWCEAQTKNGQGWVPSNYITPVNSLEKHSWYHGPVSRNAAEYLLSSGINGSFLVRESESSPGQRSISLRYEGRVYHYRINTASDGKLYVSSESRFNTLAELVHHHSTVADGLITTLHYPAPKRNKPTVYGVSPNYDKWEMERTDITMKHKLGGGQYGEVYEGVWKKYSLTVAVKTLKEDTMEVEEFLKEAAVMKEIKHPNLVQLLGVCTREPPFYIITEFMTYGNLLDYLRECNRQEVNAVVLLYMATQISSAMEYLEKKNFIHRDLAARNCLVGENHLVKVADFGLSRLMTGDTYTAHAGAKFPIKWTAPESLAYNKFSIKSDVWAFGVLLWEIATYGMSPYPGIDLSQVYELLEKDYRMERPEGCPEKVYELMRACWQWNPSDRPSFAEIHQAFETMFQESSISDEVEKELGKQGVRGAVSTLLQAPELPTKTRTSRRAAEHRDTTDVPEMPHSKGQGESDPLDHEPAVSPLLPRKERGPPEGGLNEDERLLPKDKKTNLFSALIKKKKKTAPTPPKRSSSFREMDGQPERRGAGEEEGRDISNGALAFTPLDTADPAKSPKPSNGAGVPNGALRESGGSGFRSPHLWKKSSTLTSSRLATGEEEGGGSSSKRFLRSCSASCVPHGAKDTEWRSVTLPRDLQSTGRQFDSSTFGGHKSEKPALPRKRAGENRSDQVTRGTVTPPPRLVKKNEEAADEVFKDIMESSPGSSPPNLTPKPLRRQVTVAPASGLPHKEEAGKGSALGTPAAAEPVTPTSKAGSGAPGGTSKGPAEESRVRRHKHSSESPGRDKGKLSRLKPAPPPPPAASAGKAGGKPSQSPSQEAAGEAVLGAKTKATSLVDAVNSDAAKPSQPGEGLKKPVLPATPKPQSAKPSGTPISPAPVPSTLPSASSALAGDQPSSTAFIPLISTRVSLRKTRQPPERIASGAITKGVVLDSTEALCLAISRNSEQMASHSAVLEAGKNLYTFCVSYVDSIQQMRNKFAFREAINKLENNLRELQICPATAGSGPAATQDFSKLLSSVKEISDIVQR
Chain of Glycogen synthase kinase-3 beta (Homo sapiens) (P49841 whole entry, looked up): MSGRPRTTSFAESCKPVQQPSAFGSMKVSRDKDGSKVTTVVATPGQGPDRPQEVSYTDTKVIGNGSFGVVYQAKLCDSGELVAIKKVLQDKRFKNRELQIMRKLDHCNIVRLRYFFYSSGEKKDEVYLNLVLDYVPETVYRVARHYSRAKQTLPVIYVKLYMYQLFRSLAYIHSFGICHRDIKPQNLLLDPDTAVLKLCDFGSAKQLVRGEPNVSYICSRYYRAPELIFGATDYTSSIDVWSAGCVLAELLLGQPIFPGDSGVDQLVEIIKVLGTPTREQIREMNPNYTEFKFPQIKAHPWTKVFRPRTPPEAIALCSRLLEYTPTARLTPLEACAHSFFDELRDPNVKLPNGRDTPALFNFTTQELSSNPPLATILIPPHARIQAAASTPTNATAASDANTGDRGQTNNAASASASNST
Chain of Casein kinase I isoform delta (Homo sapiens) (P48730 whole entry, looked up, canonical isoform): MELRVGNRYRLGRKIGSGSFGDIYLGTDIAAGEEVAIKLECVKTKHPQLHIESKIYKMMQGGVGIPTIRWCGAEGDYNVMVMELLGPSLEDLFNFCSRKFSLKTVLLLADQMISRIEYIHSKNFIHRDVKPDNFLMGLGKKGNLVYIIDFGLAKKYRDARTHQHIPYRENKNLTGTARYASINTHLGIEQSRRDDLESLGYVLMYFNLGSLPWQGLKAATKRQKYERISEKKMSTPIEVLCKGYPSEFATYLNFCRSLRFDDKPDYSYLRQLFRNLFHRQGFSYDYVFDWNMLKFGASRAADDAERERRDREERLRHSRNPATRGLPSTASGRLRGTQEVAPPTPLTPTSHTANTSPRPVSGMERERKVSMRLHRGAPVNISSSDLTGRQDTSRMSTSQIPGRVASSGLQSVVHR

As to `CCN1CCN(Cc2ccc(C(=O)Nc3ccc(C)c(Oc4ccc5c(c4)CC(=O)N5)c3)cc2C(F)(F)F)CC1`, the ΔTm in test [1] is 12.9 °C; in test [2] it was 0.01 °C; in test [3], 0.95 °C; in test [4], 0.8 °C; in test [5] it was 0.26 °C; in test [6], -1.25 °C.

With `Cn1nccc1-c1ccc(Sc2cccc(C3(C(N)=O)CCOCC3)c2)cc1`, the ΔTm is -0.11 °C in test [1]; 0.88 °C in test [2]; -0.02 °C in test [3]; -1.17 °C in test [4]; 0.22 °C in test [5]; 0.6 °C in test [6].

Regarding `CCS(=O)(=O)c1cc2cc(C[C@](O)(CC(C)(C)c3ccc(F)cc3C(N)=O)C(F)(F)F)[nH]c2cn1`, the ΔTm was 0.15 °C in test [1]; 0.5 °C in test [2]; 0.37 °C in test [3]; -0.73 °C in test [4]; 0.36 °C in test [5]; 0.03 °C in test [6].

`COc1cc2nc([C@@H]3CCCS(=O)(=O)C3)n(C)c2cc1NC(=O)c1cccc(C(C)(F)F)n1`: the ΔTm in test [1] is 0.81 °C; in test [2], 0.09 °C; in test [3], 0.86 °C; in test [4], -1.39 °C; in test [5] it was 0.05 °C; in test [6], 1.82 °C.

Regarding `C[C@H](NC(=O)c1cc(Cl)ccc1Oc1ccc(F)cc1)c1ccc(C(=O)O)cc1`, the ΔTm in test [1] was -0.11 °C; in test [2] it was 0.27 °C; in test [3] it was -2.45 °C; in test [4] it was 0.51 °C; in test [5] it was 0.18 °C; in test [6] it was -0.14 °C.

With `COc1cccc(-c2c(C)c(Cc3c(F)cccc3C(F)(F)F)c3n(c2=O)[C@@H]([C@@H](N)c2ccccc2)CS3)c1F`, the ΔTm is -0.84 °C in test [1]; -0.89 °C in test [2]; -2.7 °C in test [3]; -0.72 °C in test [4]; -2.02 °C in test [5]; -0.62 °C in test [6].

For `COc1ccc(C(F)(F)F)cc1NC(=O)Nc1ccc(Oc2cc(C)nc(N)n2)c2ccccc12`, the ΔTm in test [1] is 5.29 °C; in test [2], 1.11 °C; in test [3] it was 0.31 °C; in test [4], 1.99 °C; in test [5] it was 0.06 °C; in test [6], -0.77 °C.

For the compound `Nc1nccc(-c2c(-c3ccc(F)cc3)ncn2C2CCCCC2)n1`, the ΔTm in test [1] was 2.76 °C; in test [2] it was -0.08 °C; in test [3], 8.08 °C; in test [4], 2.6 °C; in test [5] it was 0.33 °C; in test [6], -0.66 °C.

Turning to `Cn1cncc1-c1cn(-c2cccc(C(=O)Nc3cccc(C(F)(F)F)c3)c2)nn1`, the ΔTm in test [1] was 7.19 °C; in test [2], 0.01 °C; in test [3], -7.39 °C; in test [4], -0.16 °C; in test [5] it was -8.38 °C; in test [6] it was 1.95 °C.

Regarding `COc1ccc(-c2csc(NC(=O)[C@H]3CCCCN3S(=O)(=O)c3ccc(C)cc3)n2)cc1`, the ΔTm was 0.82 °C in test [1]; 0.77 °C in test [2]; 2.05 °C in test [3]; 9.29 °C in test [4]; -0.89 °C in test [5]; 0.39 °C in test [6].

Consider `O=C(CNC(=O)c1ccc(-c2ccccc2)cc1)NC1CCCc2ccccc21` (stereo unspecified), for which the ΔTm is 0.75 °C in test [1]; -0.06 °C in test [2]; -1.78 °C in test [3]; -2.76 °C in test [4]; 0.17 °C in test [5]; -1.46 °C in test [6].

For `CCCCC[C@@](C)(O)/C=C/[C@H]1C(=O)CC(O)C1C/C=C\CCCC(=O)O` (stereo partly specified), the ΔTm in test [1] is -0.65 °C; in test [2] it was 0.16 °C; in test [3] it was -0.52 °C; in test [4] it was 0.15 °C; in test [5], -0.04 °C; in test [6], -0.74 °C.

In the case of `C[S+]([O-])c1ccc(-c2nc(-c3cccc(I)c3)c(-c3ccncc3)[nH]2)cc1` (stereo unspecified), the ΔTm in test [1] was 0.33 °C; in test [2], -0.2 °C; in test [3], 2.61 °C; in test [4], 5.08 °C; in test [5] it was -1.08 °C; in test [6], -1.53 °C.

In the case of `CCCCOc1c(C(=O)c2c(F)cc(C)cc2F)c[nH]c2nncc1-2`, the ΔTm in test [1] was determined as 0.35 °C; in test [2] it was 2.95 °C; in test [3], 0.13 °C; in test [4] it was 0.42 °C; in test [5], 0.05 °C; in test [6], 0.96 °C.

As to `CN(C)C(=O)Cn1cc(-c2nc(C3(c4ccc(-c5cnc(N)nc5)cc4)CC3)no2)cn1`, the ΔTm in test [1] was 0.7 °C; in test [2], 0.53 °C; in test [3], 0.13 °C; in test [4], -0.37 °C; in test [5], 0.16 °C; in test [6], 1.51 °C.

With `CCCCC[C@H](O)/C=C/[C@H]1[C@H](O)CC(=O)[C@@H]1CCCCCCC(=O)O`, the ΔTm in test [1] was 0.19 °C; in test [2], 0.43 °C; in test [3] it was 0.1 °C; in test [4], -0.48 °C; in test [5], 0.29 °C; in test [6] it was -0.09 °C.

On to `CCOC(=O)c1cc2cc(-c3cc(C(=O)NCc4ccc(C(=O)O)cc4)nn3C)ccc2[nH]1`, for which the ΔTm in test [1] is 0.13 °C; in test [2], -0.6 °C; in test [3] it was 0.53 °C; in test [4] it was 0.78 °C; in test [5] it was -0.1 °C; in test [6], 1.73 °C.

On to `C1=Cc2ccccc2C(=C2CCN(CCCCc3nnn[nH]3)CC2)c2ccccc21`, for which the ΔTm in test [1] is -0.16 °C; in test [2], 0.18 °C; in test [3] it was -0.15 °C; in test [4] it was 0.27 °C; in test [5] it was -0.08 °C; in test [6], -0.37 °C.

For the compound `Oc1c(CN2CCCC2)cc(COCc2ccccc2)c2cccnc12`, the ΔTm is 0.07 °C in test [1]; 0.07 °C in test [2]; 1.22 °C in test [3]; -0.76 °C in test [4]; 0.33 °C in test [5]; -1.78 °C in test [6].

Turning to `Cc1cc(SCc2sc(-c3ccc(C(F)(F)F)cc3)nc2C)ccc1OCC(=O)O`, the ΔTm in test [1] was 0 °C; in test [2], 0.3 °C; in test [3], 1.18 °C; in test [4], -1.11 °C; in test [5], 0.57 °C; in test [6] it was -2.58 °C.

As to `Cc1nccn1-c1ccc(Sc2cccc(C3(C(N)=O)CCOCC3)c2)cc1`, the ΔTm was -0.23 °C in test [1]; 0.53 °C in test [2]; -0.21 °C in test [3]; 0.36 °C in test [4]; 0.38 °C in test [5]; -0.31 °C in test [6].

In the case of `N#CN1CC[C@H](C(=O)Nc2nc3c(s2)CN(C(=O)CN=[N+]=[N-])CC3)C1`, the ΔTm was 0.16 °C in test [1]; 0.34 °C in test [2]; 0.24 °C in test [3]; -0.2 °C in test [4]; 0.64 °C in test [5]; -0.99 °C in test [6].

As to `Cc1cnc(Nc2ccc(C(=O)N3CCN(C)CC3)cc2)nc1N[C@@H]1CCC[C@@H]1C(N)=O`, the ΔTm is 5.89 °C in test [1]; 6.47 °C in test [2]; 0.27 °C in test [3]; 3.07 °C in test [4]; 1.68 °C in test [5]; 14.7 °C in test [6].

Regarding `CN(C)CCCNc1ccnc(Nc2cccc(Cl)c2)n1`, the ΔTm in test [1] was 2.74 °C; in test [2] it was 2.3 °C; in test [3], 0.78 °C; in test [4], 6.75 °C; in test [5] it was 0.51 °C; in test [6], 2.26 °C.

As to `CCN(CC)C/C=C/C(=O)Nc1cc2c(Nc3ccc(F)c(Cl)c3)ncnc2cc1OCC1CC1`, the ΔTm in test [1] is 7.73 °C; in test [2], -0.55 °C; in test [3], 0.34 °C; in test [4], -0.95 °C; in test [5] it was -0.24 °C; in test [6] it was 1.29 °C.

Take `CCO[C@@H](Cc1ccc(OCCc2ccc(OS(C)(=O)=O)cc2)cc1)C(=O)O`: the ΔTm in test [1] is 0.03 °C; in test [2], 0.41 °C; in test [3], -0.31 °C; in test [4], -0.58 °C; in test [5] it was 0.21 °C; in test [6], 0.09 °C.

Source of the values: ChEMBL document CHEMBL5308504, “Tm Shift (DSF) assay results for EUbOPEN Chemogenomics Library” (2023).
